According to the supplement of paper PMC8975748:
Structures can show the parent of a compound that is named as a salt. ± gives the standard deviation of the averaged measurements.

Tested on: Saccharomyces cerevisiae BY4741 SeMeCo community
Assay: mean cell size (pixel area) (pixels); higher = larger cells
Details: 10 µM; 24 h; SM minimal medium
Procedure, shortened: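 The test system was a fluorescent Saccharomyces cerevisiae BY4741 community with four plasmids, each restoring one auxotrophy and carrying a fluorescent marker. Cells were grown for 24 h in SM medium with drug at a final 10 µM in 384-well plates, then fixed with paraformaldehyde and imaged by automated confocal microscopy for Harmony analysis of mean cell pixel area per well. Values represent the average of 3 replicates. Same SeMeCo high-content imaging drug screen: Selleck FDA-approved drugs at 10 µM, 24 h in SM medium, 384-well plates, 3 replicates.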

Compound	mean cell size
CC[C@H]1OC(=O)[C@H](C)[C@@H](O[C@H]2C[C@@](C)(OC)[C@@H](O)[C@H](C)O2)[C@H](C)[C@@H](O[C@@H]2O[C@H](C)C[C@H](N(C)C)[C@H]2O)[C@](C)(O)C[C@@H](C)C(=O)[C@H](C)[C@@H](O)[C@]1(C)O [Erythromycin]	12.3 ± 0.15
Cn1c(=O)c2c(ncn2CC2OCCO2)n(C)c1=O [Doxofylline]	12.2 ± 0.51
Nc1ccc(S(=O)(=O)Nc2nccs2)cc1 [Sulfathiazole]	12.4 ± 0.21
CC[C@@H]1/C=C(\C)C[C@H](C)C[C@H](OC)[C@H]2O[C@@](O)(C(=O)C(=O)N3CCCC[C@H]3C(=O)O[C@H](/C(C)=C/[C@@H]3CC[C@@H](O)[C@H](OC)C3)[C@H](C)[C@@H](O)CC1=O)[C@H](C)C[C@@H]2OC [Ascomycin (FK520)]	11.8 ± 0.18
CN(C)c1ccc(O)c2c1C[C@H]1C[C@H]3[C@H](N(C)C)C(O)=C(C(N)=O)C(=O)[C@@]3(O)C(O)=C1C2=O [Minocycline HCl]	12.2 ± 0.13
O=C(O)CCC(=O)OC[C@@H](NC(=O)C(Cl)Cl)[C@H](O)c1ccc([N+](=O)[O-])cc1 [Chloramphenicol sodium succinate]	12.13 ± 0.03
C1CCN2C[C@@H]3C[C@@H](CN4CCCC[C@@H]34)[C@H]2C1 [(-)-Sparteine Sulfate]	12.2 ± 0.3
CCC[C@@H]1C[C@@H](C(=O)N[C@@H]([C@H]2O[C@H](SC)[C@H](O)[C@@H](O)[C@H]2O)[C@H](C)Cl)N(C)C1 [Clindamycin HCl]	12.61 ± 0.074
CCCCCCCCOc1ccccc1C(=O)Nc1ccc(C(=O)OCC[N+](C)(CC)CC)cc1 [Otilonium Bromide]	12.27 ± 0.099
C/C=C1\[C@H]2C=C(C)C[C@]1(N)c1ccc(=O)[nH]c1C2 [(-)-Huperzine A (HupA)]	12.04 ± 0.12
CCCSc1ccc2[nH]c(NC(=O)OC)nc2c1 [Albendazole]	12.59 ± 0.075
O=C1N=C(O)NC1(c1ccccc1)c1ccccc1 [Phenytoin Sodium]	12.527 ± 0.0075
O=C1C(N(CO)C(=O)NCO)N(CO)C(=O)N1CO (stereo not given) [Diazolidinyl urea]	12.1 ± 0.16
N#Cc1ccc(Oc2ccc3c(c2)COB3O)cc1 [Crisaborole (AN2728)]	12.3 ± 0.19
NC(=O)OCC(COC(N)=O)c1ccccc1 [Felbamate]	12.33 ± 0.12
Clc1ccc(COC(Cn2ccnc2)c2ccc(Cl)cc2Cl)cc1 (stereo not given) [Econazole nitrate]	11.9 ± 0.2
CC(=O)[C@H]1CC[C@H]2[C@@H]3CC=C4C[C@@H](O)CC[C@]4(C)[C@H]3CC[C@]12C [Pregnenolone]	12.46 ± 0.12
C[N+]1(C)[C@@H]2C[C@@H](OC(=O)C(O)(c3cccs3)c3cccs3)C[C@H]1[C@@H]1O[C@@H]12 [Tiotropium Bromide hydrate]	12.5 ± 0.25
O=C(O)c1ccccc1C(=O)Nc1ccc(S(=O)(=O)Nc2nccs2)cc1 [Phthalylsulfathiazole]	12 ± 0.48
CO[C@@]1(NC(=O)Cc2cccs2)C(=O)N2C(C(=O)O)=C(COC(N)=O)CS[C@@H]21 [Cefoxitin sodium]	12.5 ± 0.3

Compound	mean cell size
COc1ccccc1OCC(O)CN1CCN(CC(=O)Nc2c(C)cccc2C)CC1 (stereo not given) [Ranolazine 2HCl]	12.35 ± 0.013
CN1C[C@@H]2C[C@H]1CN2c1cc2c(cc1F)c(=O)c(C(=O)O)cn2C1CC1 [Danofloxacin Mesylate]	12.1 ± 0.25
CO/N=C(\C(=O)N[C@@H]1C(=O)N2C(C(=O)O)=C(COC(C)=O)CS[C@H]12)c1csc(N)n1 [Cefotaxime sodium]	12.36 ± 0.028
CSCC1CN(/N=C/c2ccc([N+](=O)[O-])o2)C(=O)O1 (stereo not given) [Nifuratel]	13.05 ± 0.13
O=C1OCCN1/N=C/c1ccc([N+](=O)[O-])o1 [Furazolidone]	13.1 ± 0.18
CC1(C)S[C@@H]2[C@H](NC(=O)[C@H](N)c3ccc(O)cc3)C(=O)N2[C@H]1C(=O)O [Amoxicillin Sodium]	12.5 ± 0.31
COc1ccc(C(=O)NCc2ccc(OCCN(C)C)cc2)cc1OC [Itopride hydrochloride]	12.4 ± 0.13
O=S(=O)(O)CCCCOC[C@H]1O[C@@H]2O[C@H]3[C@H](O)[C@@H](O)[C@@H](O[C@H]4[C@H](O)[C@@H](O)[C@@H](O[C@H]5[C@H](O)[C@@H](O)[C@@H](O[C@H]6[C@H](O)[C@@H](O)[C@@H](O[C@H]7[C@H](O)[C@@H](O)[C@@H](O[C@H]8[C@H](O)[C@@H](O)[C@@H](O[C@H]1[C@H](O)[C@H]2O)O[C@@H]8CO)O[C@@H]7COCCCCS(=O)(=O)O)O[C@@H]6COCCCCS(=O)(=O)O)O[C@@H]5COCCCCS(=O)(=O)O)O[C@@H]4COCCCCS(=O)(=O)O)O[C@@H]3COCCCCS(=O)(=O)O	12.1 ± 0.26
CN1CCC(=C2c3ccccc3CCc3sccc32)CC1 [Pizotifen Malate]	12.5 ± 0.16
Nc1nc(N)nc(-c2cc(Cl)ccc2Cl)n1 [Irsogladine]	12.2 ± 0.19
CC(C)(C)CC(C)(C)c1ccc(OCCOCC[N+](C)(C)Cc2ccccc2)cc1 [Benzethonium Chloride]	11.7 ± 0.27
COc1cccc(CCc2ccccc2OCC(CN(C)C)OC(=O)CCC(=O)O)c1 (stereo not given) [Sarpogrelate hydrochloride]	12.3 ± 0.35
CN(Cc1cnc2nc(N)nc(N)c2n1)c1ccc(C(=O)N[C@@H](CCC(=O)O)C(=O)O)cc1 [Methotrexate]	15.5 ± 0.33
CC[C@H]1OC(=O)[C@H](C)[C@@H](O[C@H]2C[C@@](C)(OC)[C@@H](O)[C@H](C)O2)[C@H](C)[C@@H](O[C@@H]2O[C@H](C)C[C@H](N(C)C)[C@H]2O)[C@](C)(O)C[C@@H](C)CN(C)[C@H](C)[C@@H](O)[C@]1(C)O [Azithromycin]	12.5 ± 0.14
Cc1ncc([N+](=O)[O-])n1CCOC(=O)c1ccccc1 [Metronidazole Benzoate]	12.382 ± 0.0058
CN[C@@H]1[C@@H](O)[C@@H](O[C@@H]2[C@@H](O)[C@H](O[C@H]3OC(CN)=CC[C@H]3N)[C@@H](N)C[C@H]2N)OC[C@]1(C)O [Sisomicin sulfate]	12.12 ± 0.053
CC1(C)S[C@@H]2[C@H](NC(=O)Cc3ccccc3)C(=O)N2[C@H]1C(=O)O [Penicillin G Sodium]	12.6 ± 0.34
Oc1c(Br)cc(Br)c2cccnc12 [Broxyquinoline]	14.7 ± 0.16
O=C1NC(=O)C(c2ccccc2)(c2ccccc2)N1 [Phenytoin]	12.39 ± 0.12
CN1[C@@H]2CC[C@H]1C[C@@H](OC(=O)c1c[nH]c3ccccc13)C2 [Tropisetron]	12.15 ± 0.079
